# According to PubChem BioAssay (NCI):
# The panel holds about 83,000 compounds, 20% with a hit somewhere; the sample as a whole holds those more often.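 Method: cells in 96-well plates; compound added at one concentration; 48 h incubation; percent growth measured; values under 10 scored active.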 Values without a mark were called inactive. Active and inactive are the calls of the source.
# System: HL-60(TB) leukemia
# Assay: NCI-60 one-dose screen, 48 h (100 = growth as untreated, 0 = no growth, -100 = all killed)
# Settings: 10 µM unless noted
row,Compound,growth
1,C=C(C)CCCC(C)CC#N (stereo not given),108%
2,NC(N)=N/N=C/c1ccc(-c2ccc(-c3cc(Cl)cc(Cl)c3)s2)cc1,24.9%
3,CCNC(=O)N1CCc2c(Cl)c3c(c(OC)c2[C@@H]1[C@H]1OCc2c1ccc(OC)c2OC)OCCO3,-2.42% (active)
4,Fc1ccc(-c2nn3c(-c4cc(C(F)(F)F)cc(C(F)(F)F)c4)nnc3s2)cc1,92.2%
5,COc1cc(C(=O)Nc2cc(O)c(CC=C(C)C)c(O)c2)cc2c1O[C@]1(C)CC[C@@H](O)C(C)(C)[C@H]1C2,5.12% (active)
6,N#Cc1c(N)c(C(=O)c2ccc3c(c2)OCCO3)n2c1CCCC2,-19.2% (active)
7,COCCCN1CC(O)=C(c2nc(-c3ccc(C)cc3)cs2)C1=N,84.9%
8,NC(=S)N1N=C(c2ccc(Cl)cc2)CC1c1cc2ccccc2[nH]c1=O (stereo not given),75.1%
9,CCOC(=O)c1csc(-c2ccc(COC(=O)c3ccccc3)o2)n1,107%
10,CCCNC(=O)Oc1ccc(/C(=C(/CC)Cc2ccccc2)c2ccc(OCCN(CC)CC)cc2)cc1,53.3%
11,Cc1ccc(NC(=O)Cn2c(Br)nc3c2c(=O)n(C)c(=O)n3C)cc1,102%
12,COc1cccc(-c2cc(-c3cc4ccccc4oc3=O)nc(N)n2)c1,101%
13,CCN(CCCNC(=O)Cc1cc(=O)oc2cc(N(C)C)ccc12)CCNc1ccnc2cc(Cl)ccc12,76.6%
14,CO[C@H](C(=O)[C@@H](O)[C@@H](C)O)[C@@H]1Cc2cc3cc(O[C@H]4C[C@@H](O[C@H]5C[C@@H](O)[C@H](O)C(C)O5)[C@H](O)C(C)O4)c(C)c(O)c3c(O)c2C(=O)[C@H]1O[C@H]1C[C@@H](O[C@H]2C[C@@H](O[C@H]3C[C@@H](OC)[C@H](O)C(C)O3)[C@@H](O)C(C)O2)C(O)(O)C(C)O1 (stereo not given in full),26.8%
15,N#Cc1c2cccnc2c2nnc3cc(Cl)c(Cl)cc3n12,23.3%
16,COc1cc(-c2nc3ccccc3s2)ccc1NC(=O)COc1ccc(Cl)cc1,56.3%
17,O=c1c2cc(Cl)ccc2oc2ccc(OCCCCCN3CCCCC3)cc12,38.5%
18,O=C1/C(=C/c2ccc(Oc3ccccc3)cc2)N=C(c2ccccc2)N1CCc1cccs1,86%
19,CC(=O)O[C@@H]1CC2C(C)(C)CCCC2(C)C2=C1C(=O)C(C(C)C)=CC2=O (stereo not given in full),1.18% (active)
20,NC(CC(N)C(=O)O)C(=O)O (stereo not given),110%

row,Compound,growth
1,OC1CCCc2ccccc21 (stereo not given),98.4%
2,O=Nc1c(-c2cccc([N+](=O)[O-])c2)nc2ncccn12,0.307% (active)
3,Fc1ccc(Nc2ccc3cc(OCCCN4CCOCC4)ccc3n2)cc1F,75.4%
4,CCN(CC)c1ccc(/C=C/C2=[N+](C)c3ccccc3C2(C)C)c(C)c1,-34.7% (active)
5,CC1CN(/N=C/c2ccc([N+](=O)[O-])o2)C(=N)O1 (stereo not given),99.8%
6,CN(C)N=Nc1nn(C(=O)Nc2ccc(Cc3ccccc3)cc2)c2ccccc12,21.4%
7,Cc1ccc(OCCn2c(C)nn(-c3ccc(Cl)cc3)c2=O)cc1,114%
8,CCCCn1c(=O)c2c(nc(NCCc3ccc(O)c(O)c3)n2CCC)n(CCCC)c1=O,60.3%
9,O=[N+]([O-])c1cccc(-c2nc3sccn3c2-c2ccnc(NCCNS(=O)(=O)c3ccc(C(F)(F)F)cc3)n2)c1,16%
10,S=C(NCCNC(=S)[S][Sn]([c]1ccccc1)([c]1ccccc1)[c]1ccccc1)[S][Sn]([c]1ccccc1)([c]1ccccc1)[c]1ccccc1,-31% (active)
11,Clc1ccc(Nc2nnc(-c3ccc4c(c3)OCO4)o2)cc1,80.1%
12,COc1cc(CN(c2ccc(C)cc2)C2OC(=O)c3ccccc32)cc(OC)c1OC (stereo not given),-30.4% (active)
13,Brc1ccc(Nc2nc3ccccc3nc2Nc2ccc(Br)cc2)cc1,-12.3% (active)
14,O=S(=O)(Nc1cc(Cl)ccc1Cl)c1ccc(-c2cnc(C3CC3)o2)cc1,0.302% (active)
15,CCN(CC)c1cc2oc3cc(N)cc(=N)c-3nc2cc1C,-15.2% (active)
16,O=C(NNC(=S)Nc1ccccc1)c1cc2ccc1CCc1ccc(cc1)CC2,77.1%
17,CCc1c(Nc2ccc(C)cc2)nc(N)[nH]c1=O,89.6%
18,CCOC(=O)[C@H](CSSc1ncnc2cc[nH]c12)NC(=O)[C@@H](C)c1ccc2cc(OC)ccc2c1,7.65% (active)
19,NCCOc1ncccc1/C=C1\c2ccccc2-c2ccc(F)cc21,-38.6% (active)
20,O=C(NCCN1CCOCC1)Nc1ccc(-c2cc3c(Nc4ccc(Oc5cccc(C(F)(F)F)c5)c(Cl)c4)ncnc3s2)cc1,-25.6% (active)
